Source: PubChem (National Center for Advancing Translational Sciences (NCATS))
Hits are enriched below; roughly 21% of the tested compounds scored in any of these assays.
Pf growth 96h = P. falciparum growth inhibition at 96 hours; P. falciparum luciferase reporter growth, 96 h; Potency, µM (top dose mostly 28.7 µM), usual class: inhibitors; actives 6.9% (n = 320,000); AID 504834
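Parasite growth measured via integrated firefly luciferase reporter in P. falciparum. Infected erythrocytes at 2% hematocrit, 0.05% parasitemia final were treated 96 hours at 37 C under 5% CO2, and luminescence was read.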
SARS PLpro yeast = blocks SARS-CoV papain-like protease in a yeast assay. S. cerevisiae expressing SARS-CoV PLpro, growth rescue. Potency, µM (series often up to 32.9 µM), actives largely listed as activators. actives 0.19% (n = 330,000); calls by dose curve; also: nearly all actives have a fitted effect of over 55% in size
Pf growth 48h = P. falciparum growth inhibition at 48 hours (one generation); actives 5.9% (n = 310,000); Potency, µM (top dose mostly 28.7 µM), actives largely listed as inhibitors; P. falciparum luciferase growth in erythrocytes, 48 h; AID 504832
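Luminescence readout; reporter = integrated firefly luciferase in P. falciparum. RBC culture at 2% hematocrit, 0.1% parasitemia final, 37 C/5% CO2; decreased signal taken as growth inhibition.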
Shiga toxin inh = Shiga toxin inhibition | actives 9.2% (n = 290,000) | Vero cells, Shiga toxin protein synthesis inhibition reporter | inhibition, % at 38.7 µM; in the data active = inhibition mostly above about 28%, no sharp cut-off; inactive = mostly below about 43%
CHX counter = affects cycloheximide protein synthesis inhibition readout, counter-screen | max response, % | actives 12% (n = 300,000) | cell reporter, cycloheximide protein synthesis inhibition counterscreen; in the data active = max response mostly above about 13%, no sharp cut-off; inactive = mostly below about 14%; also: read at 38.3 µM for the half of the compounds with a filed dose
NS1 inh = blocks influenza NS1 protein function | Potency, µM (series often up to 46.1 µM) | AID 2326 | actives 0.4% (n = 270,000); calls by dose curve; also: actives are rising curves; nearly all actives have a fitted effect of over 50% in size
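In this qHTS, NS1 from influenza A is expressed in budding yeast, where it slows growth. Cells are switched from glucose to 2% galactose medium (pH 6.0, -URA), treated with compound, and growth recovery is read at OD600.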
Hits are given with their value; . = inactive; ? = inconclusive; / = no result given; + = active, no number; [ ] = dose if it differs, or a comment. Unless noted, calls follow the shape of the dose curve; as a rule, active = well fitted inhibition curve with a large enough effect; inconclusive = small, poorly fitted or top-dose-only effect, or another doubt; inactive = no such curve, though single readings can be large or run the other way.

SMILES | Pf growth 96h | SARS PLpro yeast | Pf growth 48h | Shiga toxin inh | CHX counter | NS1 inh
CCOC(=O)c1c(CN(CC)CC)oc2cc(Br)c(O)cc12 | ? | . | / | . | . | .
COc1cccc(NC(=O)c2ccnc(N3CCC(C(=O)NCc4ccccc4OC)CC3)c2)c1 | ? | . | . | . | . | .
COc1ccc(NS(=O)(=O)c2cc(NC(=O)C3CCCO3)ccc2N2CCCC2)cc1 (centres undefined) | . | . | . | . | . | .
C/C(=N\NC(=O)c1ccncc1)c1cccc(NC(=O)c2ccc(Cl)s2)c1 | . | ? | . | 77 | 31 | .
COc1c(-c2ccc(O)cc2)oc2cc(O)cc(O)c2c1=O | . | . | ? | . | . | .
Cc1ccc([N+](=O)[O-])cc1NC(=O)CN1CCC(C)CC1 | . | . | . | . | . | .
COc1ccc(Cc2nc3c4c(ncn3n2)Oc2c(ccc3ccccc23)C4c2ccc(OC)c(OC)c2)cc1 (centres undefined) | 1.9µM | . | 2.6µM | . | . | .
Cc1ccc(S(=O)(=O)Oc2ccc3ccc(O)cc3c2)cc1 | . | . | . | / | 28.8 | .
Cc1ccnc(-n2c(C)cc(/C=N/NC(=O)COc3cccc4cccnc34)c2C)c1 | . | . | . | . | . | .
Cc1ccc(-c2ccnc(-c3ccc(O)cc3)n2)cc1 | . | . | . | 80 | 31 | /
Nc1ccc2c(c1)OC1(CCCCC1)O2 | . | . | . | . | . | /
O=c1[nH]cnc2c1oc1ccccc12 | . | . | . | 69.8 | 33.7 | .
Cc1c(NC(=O)CC2NC(=O)NC2=O)c(=O)n(-c2ccccc2)n1C (centres undefined) | . | . | . | . | . | /
COc1cc(/C=N/NC(=O)c2cc(C)oc2C)ccc1OCc1ccccc1 | . | . | ? | . | . | .
COc1cc(C(=O)N/C(=C\c2cn(S(=O)(=O)N(C)C)c3ccccc23)C(=O)NCCCO)cc(OC)c1OC | 8.3µM | . | ? | . | . | /
CC(=O)c1ccccc1-c1csc2ncnc(Sc3nnnn3C)c12 | 4.1µM | . | 12µM | / | / | /
CC(CC(=O)N1CCc2ccccc21)c1ccccc1 (centres undefined) | . | . | / | . | 17.8 | .
COCCNC(=O)c1c(N)n(/N=C/c2ccc(F)cc2)c2nc3ccccc3nc12 | ? | . | . | . | . | .
CC(C)(C)c1ccc(OCCCC(=O)N2CCOCC2)cc1 | . | . | . | 55.1 | 39.8 | .
O=C(CCN1C(=O)C2CC=CCC2C1=O)Nc1nc(-c2ccc(F)c(F)c2)cs1 (centres undefined) | ? | . | ? | / | / | /
CCN1C(=O)[C@@H]2[C@@H](c3ccc(-c4ccc5c(c4)OCO5)cc3)N3CCCC[C@@]3(C(=O)OC)[C@@H]2C1=O | 13µM | . | ? | / | / | /
O=C(NNc1nc2c(F)cccc2s1)C1=COCCO1 | . | . | . | . | . | /
Cc1cccc(C)c1NC(=O)CCCSc1nnc(-c2ccc(Cl)cc2)n1-c1ccccc1 | ? | . | . | . | . | .
O=C(CSc1nc2ccccc2[nH]1)c1ccc(Cl)s1 | / | . | ? | 86.0 | 39.5 | .
C=CCCC(=O)N1CCCC(C(=O)c2cccc(OC)c2)C1 (centres undefined) | ? | . | . | . | 21 | .
SMILES | Pf growth 96h | SARS PLpro yeast | Pf growth 48h | Shiga toxin inh | CHX counter | NS1 inh
Cc1ccc(N(Cc2cc3ccccc3[nH]c2=O)C(=O)c2cccs2)cc1C | ? | . | 11.7µM | . | . | .
N=C(N)n1cc(/C=N\N=C(N)N)cn1 | / | / | / | / | / | .
O=C(NCCc1ccccc1C(F)(F)F)C1CCC(=O)N(CCCN2CCCC2=O)C1 (centres undefined) | 9.3µM | . | . | . | . | .
Oc1ccccc1-c1nc2ccccc2nc1-c1ccccc1 | ? | . | 15µM | . | . | .
CC(CCn1cccn1)NC(=O)c1cc(COc2ccc(F)cc2F)on1 (centres undefined) | ? | . | . | . | . | .
CC1=CC(C)(C)N2C(=O)C3(C(C#N)=C(N)OC4=C3C(=O)CC(C)(C)C4)c3c(C)c(C)cc1c32 (centres undefined) | 4.15µM | ? | / | . | . | .
O=S1(=O)N=C(Nc2ccc(N3CCOCC3)cc2)c2ccccc21 | . | . | . | . | . | .
CC(C)(C)C(=O)Nc1nc(-c2ccccc2)ns1 | . | . | . | 84 | 58 | .
CCCCCC(=O)NC(=S)Nc1ccc(NC(=O)c2ccco2)cc1 | ? | . | ? | . | . | .
O=C(NCC1CCCO1)C1CCCN(S(=O)(=O)c2ccc(Cl)cc2)C1 (centres undefined) | . | . | . | . | . | .
C=CCNC(=S)/N=c1/ccccn1C | ? | . | . | . | . | .
COC(=NC(C)C)NC(C)C | . | . | . | . | . | .
COc1ccc(C2=NN(C(=O)CN3CCOCC3)C(c3nc4ccccc4[nH]3)C2)cc1 (centres undefined) | . | . | . | 105.3 | 55.6 | /
Cc1noc2ncnc(Oc3ccc(F)cc3)c12 | . | . | . | . | . | .
COc1cc(OC)cc(-c2cc3ccc(OC)cc3cn2)c1 | . | . | . | / | / | /
CCOc1ccc(N(CC(=O)NCC2CCCO2)C(=O)CCC(=O)Nc2ccccn2)cc1 (centres undefined) | ? | . | ? | . | . | .
CCCc1nc(C)c2c(=O)[nH]c(-c3cc(S(=O)(=O)N4CCN(CC)CC4)ccc3OCC)nn12 | 7.6µM | / | ? | / | / | /
Cc1ccc(O)c(/C=N/NC(=O)c2[nH]ncc2Br)c1 | ? | . | . | 59 | 34 | .
O=S(=O)(c1ccccc1)N1C2CCC1CC(O)(c1cccnc1)C2 (centres undefined) | 2.3µM | . | . | . | . | .
COc1ccc(C2CC(c3ccccc3)=NN2C(=O)CSc2ncn[nH]2)cc1 (centres undefined) | ? | . | ? | . | 17.1 | /
COc1ccc(OC)c(N/C(C)=C/C(=O)c2ccc(Br)cc2)c1 | ? | . | . | . | . | .
Cn1nnnc1Sc1ncnc2scc(-c3ccccc3C(F)(F)F)c12 | 7.4µM | . | 13µM | / | / | /
CC(C)C(=O)NN(C(=O)C(C)C)c1nc2ccccc2s1 | . | . | . | . | . | .
c1ccc(-c2cncnc2)cc1 | . | . | . | / | / | /
O=C(Nc1ccc(N2C(=O)C3CCCCC3C2=O)cc1Cl)c1cccs1 (centres undefined) | . | . | . | . | 18 | /
SMILES | Pf growth 96h | SARS PLpro yeast | Pf growth 48h | Shiga toxin inh | CHX counter | NS1 inh
NS(=O)(=O)c1ccc(CCNC(=O)COC(=O)CCc2c[nH]c3ccccc23)cc1 | / | . | / | / | / | /
COc1ccc(C2=Nn3c(nnc3-c3ccc(OC)cc3OC)SC2)c(OC)c1 | / | / | / | . | . | /
CCn1c(/N=C/c2ccccc2NS(=O)(=O)c2ccc(C)cc2)nc2ccccc21 | ? | . | . | . | . | .
COc1ccc(NS(=O)(=O)c2cccc(C(=O)NNC(=O)CNC(=O)c3cccc(C)c3)c2)cc1 | . | . | . | . | . | .
O=C(Cc1cccs1)Nc1nc2c(ccc3ccccc32)s1 | / | . | . | 86.4 | 34.2 | .
CCn1ncc(Cl)c1C(=O)Nc1ccc2c(c1)CCC2 | . | . | . | 134 | 37 | .
COc1cc(/C=N/Nc2nc(C)cc(=O)[nH]2)ccc1OC(=O)c1cccnc1 | . | . | . | . | . | /
CCn1nc(C)cc1C(=O)N1CCc2c([nH]c3ccccc23)C1c1cc(F)ccc1F (centres undefined) | ? | . | ? | 82 | 55 | .
COCCNc1cnn(-c2ccccc2)c(=O)c1Cl | ? | . | . | 39 | 25 | ?
CSC(=Nc1ccc(Cl)cc1)N[n+]1ccccc1 | . | . | . | . | . | .
COc1ccc(-c2cn[nH]c2-c2ccc(OCc3ccccc3)cc2O)cc1 | ? | . | ? | . | . | .
